In PubChem BioAssay AID720690 (Broad Institute, 2013):
Measured potencies and affinities stand elsewhere. Calls of active or inactive are those of the source.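 The calls were made as follows: active = every repeat run showing a signal drop whose fitted half-maximal concentration is at most twice the top tested concentration; inconclusive = repeat runs disagree, or flat partial drop, or poor fit; inactive = the rest.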

assay: general mammalian cell viability loss – activator set, cherry-pick, cytotoxicity control for miR-122 modulator project, dose response (AID 720690); conditions: HEK293T viability, CellTiter-Glo luminescence, 48 h; series mostly up to 26 µM

SMILES | outcome
CNC(=O)C[C@H]1CC[C@@H]2[C@H](COc3ccc(NC(=O)Nc4ccc(F)c(F)c4)cc3C(=O)N2C)O1 | inactive
c1ccc(-c2nnc3n2CCCC3)cc1 | inactive
CNC(=O)C[C@H]1CC[C@@H]2[C@@H](COc3ccc(NC(=O)c4cccc(OC)c4)cc3C(=O)N2C)O1 | inactive
COC(=O)c1cc(NS(=O)(=O)c2ccc3c(c2)CCC(=O)N3)cc(C(=O)OC)c1 | inactive
C[C@@H]1CN([C@H](C)CO)S(=O)(=O)c2ccc(/C=C/c3ccccc3)cc2O[C@@H]1CN(C)C(=O)c1cccnc1 | inactive
Cc1ccccc1-c1ccc2c(c1)O[C@@H](CN(C)C(=O)Nc1ccc(F)cc1)[C@@H](C)CN([C@@H](C)CO)S2(=O)=O | inactive
COc1cccc(S(=O)(=O)N(C)C[C@@H]2Oc3cc(C4=CCCC4)ccc3S(=O)(=O)N([C@H](C)CO)C[C@@H]2C)c1 | inactive
COC(=O)C[C@@H]1CC[C@@H]2[C@H](COc3ccc(NS(=O)(=O)c4ccc(F)cc4)cc3C(=O)N2C)O1 | inactive
CCNC(=O)C[C@@H]1CC[C@@H]2[C@H](COc3ccc(NC(=O)Nc4cccc(Cl)c4)cc3C(=O)N2C)O1 | inactive
CCN(C[C@@H]1N[C@H](CO)[C@H]1c1ccc(-c2ccc(F)cc2)cc1)C(=O)COC | inactive
COc1ccccc1CNc1nc(NCC2CC2)nc2ccsc12 | inactive
CO[C@@H]1CN(C)C(=O)c2ccc(NS(C)(=O)=O)cc2OC[C@H](C)N(C(=O)CN(C)C)C[C@@H]1C | inactive
CC(C)C(=O)Nc1ccc2c(c1)C(=O)N(C)[C@@H]1CC[C@H](CC(=O)NCC3CC3)O[C@H]1CO2 | inactive
CCCC(=O)Nc1ccc2c(c1)C(=O)N(C)[C@@H]1CC[C@@H](CC(=O)NCC(F)(F)F)O[C@H]1CO2 | inactive
O=C(c1ccccc1)N1C[C@H]2[C@@H](c3ccccc31)[C@@H](CO)N2C(=O)CN1CCOCC1 | inactive
CCCC(=O)Nc1ccc2c(c1)C(=O)N(C)[C@@H]1CC[C@H](CC(=O)NCCOC)O[C@H]1CO2 | inactive
O=C(C1CCOCC1)N1[C@H](CO)[C@H]2c3ccccc3NC[C@H]21 | inactive
COc1ccc(CC(NC(C)=O)C(=O)N2CCN(C(=O)N(C(C)C)C(C)C)CC2)cc1 (stereo unspecified) | inactive
CN1C(=O)c2cc(NC(=O)c3ccc(C(F)(F)F)cc3)ccc2OC[C@H]2O[C@H](CC(=O)O)CC[C@@H]21 | inactive
O=CN1CCN(C(=O)c2ccccc2F)CC1 | inactive
CNC(=O)C[C@@H]1CC[C@@H]2[C@@H](COc3ccc(NC(=O)NC(C)C)cc3C(=O)N2C)O1 | inactive
CC(=O)N1[C@H](CO)[C@@H](c2ccccc2)[C@H]1CN(C(=O)NC(C)C)C1CCCC1 | inactive
C[C@@H]1CN([C@H](C)CO)S(=O)(=O)c2ccc(C3=CCCCC3)cc2O[C@@H]1CN(C)C(=O)Cc1ccncc1 | inactive
COCC(=O)NC[C@H]1[C@@H](c2ccc(C3=CCCC3)cc2)[C@@H](CO)N1C(=O)C1CC1 | inactive
COCC(=O)Nc1ccc2c(c1)C(=O)N(C)[C@@H]1CC[C@@H](CC(=O)NC3CCCC3)O[C@@H]1CO2 | inactive
C/C=C/c1ccc2c(c1)O[C@H](CN(C)C(=O)Nc1cccc(F)c1)[C@H](C)CN([C@@H](C)CO)S2(=O)=O | inactive
